Assay results as given in PubChem BioAssay AID624465 (National Center for Advancing Translational Sciences (NCATS), 2012).
Among all 360,000 compounds or so, about 300 (0.083%) were called active. No stated cut-off is given here; in the data, active means activation above about 40%; inconclusive means between about 15% and that limit; inactive means weaker than that. Only a selection was taken, and actives are over-represented in it overall.

Each molecule was assayed against D(2) dopamine receptor (Homo sapiens) (UniProt P14416) (assay: Beta-Arrestin HTS for Positive Allosteric Modulators of the Human D2 Dopamine Receptor: Agonists). Conditions: DiscoveRx PathHunter D2 beta-arrestin, luminescence, 90 min; stronger effect = higher value; 100% = 57 uM dopamine signal.
Chain of D(2) dopamine receptor (Homo sapiens) (P14416 whole entry, looked up): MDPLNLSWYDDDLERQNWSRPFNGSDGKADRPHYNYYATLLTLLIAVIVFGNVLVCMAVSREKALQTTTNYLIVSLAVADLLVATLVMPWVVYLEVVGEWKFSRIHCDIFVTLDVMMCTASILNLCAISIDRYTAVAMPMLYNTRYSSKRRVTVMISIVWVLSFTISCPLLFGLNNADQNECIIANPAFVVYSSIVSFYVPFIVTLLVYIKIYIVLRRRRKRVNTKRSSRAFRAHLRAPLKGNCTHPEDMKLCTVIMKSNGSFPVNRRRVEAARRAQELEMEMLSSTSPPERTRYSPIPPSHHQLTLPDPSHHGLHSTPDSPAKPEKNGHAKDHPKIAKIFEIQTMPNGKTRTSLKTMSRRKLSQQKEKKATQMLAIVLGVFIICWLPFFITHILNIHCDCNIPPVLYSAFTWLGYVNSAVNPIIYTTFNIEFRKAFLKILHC
Excerpt: There is great interest in identifying small molecule ligands for G-protein coupled receptors (GPCRs) as nearly 50% of all FDA-approved drugs target these important receptor proteins. […] Amongst the dopamine receptors (DARs), the D2 is arguably one of the most validated drug targets in neurology and psychiatry. For instance, all receptor-based antiparkinsonian drugs primarily work via stimulating the D2 DAR, whereas all FDA-approved antipsychotic agents are antagonists of this receptor. The D2 DAR is also therapeutically targeted in other disorders such as restless legs syndrome, tardive dyskinesia, Tourette's syndrome, and hyperprolactinemia.
To this end, a miniaturized qHTS screen was developed to be screened against the Molecular Libraries Small Molecule Repository (MLSMR). This assay seeks to identify agonists against the D2 DAR.
NIH Molecular Libraries Probe Production Network [MLPCN]
NIH Chemical Genomics Center [NCGC]
PI Name: David Sibley, National Institutes of Neurological Disorders and Stroke
DiscoveRx D2 cells were thawed from frozen stock and seeded at 2,100 cells/ 3 uL/well media (DiscoveRx Plating Reagent 2) with MultiDrop Combi dispenser (Thermo Scientific, Logan, UT) onto white tissue culture treated 1536-well Aurora plates (Brooks Automation, Chelmsford, MA) and allowed to attach overnight at 37 deg C, 5% CO2. Next, 23 nL/well of compound solutions in DMSO were added with a pintool transfer (Kalypsis, San Diego, CA). As the positive control, 1 uL/well dopamine (EC100, 57 uM final concentration) diluted in buffer (HBSS + 10 mM HEPES + SMB + 0.1% Tween-20) was dispensed to 1 column of each plate. The rest of the plate was dispensed with buffer only, 1 uL/well as well. The cells were stimulated by compounds or dopamine control for 90 minutes at 37 deg C, 5% CO2, after which 1.5 ul/well of DiscoveRx detection reagent was added with BioRAPTR FRD dispenser. The detection reagent was prepared by mixing of Galacton Star Substrate, Emerald II solution and PathHunter buffer (supplied by the assay kit) together at 1:5:19 proportion accordingly just prior to dispensing. The plates were incubated at ambient temperature for 1 hour and then the luminescent signal was read on ViewLux plate reader (PerkinElmer, Waltham, MA).

SMILES	activation
O=C1CCCN1C(=O)COc1ccc([N+](=O)[O-])cc1	-5.83% (inactive)
CN1OC[C@@H]2CN(C(=O)c3cccnc3)[C@H](c3ccc(N4CCCCC4)cc3)C[C@@H]21	-5.55% (inactive)
COc1ccc(-c2ccc3nnc(SCC(=O)Nc4ccc(NC(C)=O)cc4)n3n2)cc1	0.231% (inactive)
O=C(NC1CCCCC1)C1CC(=O)N(CCc2ccccc2)C1 (stereo not given)	-0.239% (inactive)
COc1ccc(S(=O)(=O)N(C)C[C@H]2OCc3cnnn3CCCC(=O)N([C@H](C)CO)C[C@H]2C)cc1	4.14% (inactive)
CC(=O)NC(c1ccccc1)c1nc(-c2cccc(C(C)C)c2)cs1 (stereo not given)	1.91% (inactive)
Cc1ccccc1-c1nc(CS(=O)(=O)CC(=O)N2CCc3ccccc3C2)c(C)o1	-4.35% (inactive)
O=C1CCC(C(=O)N2CCCCO2)CN1Cc1cccc(C(F)(F)F)c1 (stereo not given)	1.46% (inactive)
COc1ccc(C(=O)NNC(=O)c2cnccn2)cc1[N+](=O)[O-]	4.81% (inactive)
CCS(=O)(=O)N1CCC(N2CCN(c3ccccc3)CC2)CC1	45.9% (active)
CCCOc1cc(C)c(S(=O)(=O)n2nnc3ccccc32)cc1C	2.16% (inactive)
Nc1ncnc2c1ncn2[C@@H]1O[C@H](C(=O)N2CCCN(Cc3ccccc3F)CC2)[C@@H](O)[C@H]1O	-3.13% (inactive)
CN(C)CCNC(=O)c1ccc(-c2cn3c(-c4ccc(Oc5ccccc5)cc4)cnc3cn2)cc1	3.24% (inactive)
COc1ccc([C@H]2C[C@@H](n3cc(COC(=O)c4ccccc4)nn3)[C@H](O)CN2C(=O)c2cccs2)cc1	-3.3% (inactive)
Cc1csc(NC(=O)CSc2nnc(-c3cccnc3)o2)n1	-2.74% (inactive)
O=C(CSc1nnc2n1CCCN2)c1ccccc1	1.27% (inactive)
O=S(=O)(NCCS(=O)(=O)N1CCN(c2ccccc2)CC1)c1ccc(F)cc1	-3.38% (inactive)
O=C(NNS(=O)(=O)c1ccc(F)cc1)C1CCCCC1	-2.79% (inactive)
CC1CCc2c(sc3c2C2=NS(=O)(=O)CCN2C=N3)C1 (stereo not given)	-1.75% (inactive)
O=C(NCC1CCCO1)C1CCN(C2CCN(C(=O)C3CCCCC3)CC2)CC1 (stereo not given)	0.237% (inactive)
Nc1cc2c(cc1Br)-c1ccc(F)cc1C2=O	0.435% (inactive)
O=[N+]([O-])c1ccc(CN2CC(N3CC=CC3)CS2(=O)=O)cc1 (stereo not given)	-1.85% (inactive)
CON(C)S(=O)(=O)c1ccc2c(c1)NC(=O)C1CCCN21 (stereo not given)	-0.103% (inactive)

SMILES	activation
O=C1/C(=C\c2ccc([N+](=O)[O-])cc2)CS(=O)(=O)C/C1=C/c1ccc([N+](=O)[O-])cc1	-8.23% (inactive)
COc1ccc(S(=O)(=O)N(C)C[C@@H]2Oc3ccc(NS(=O)(=O)c4cn(C)cn4)cc3C(=O)N([C@@H](C)CO)C[C@@H]2C)cc1	-2% (inactive)
COc1ccc(OCc2nnc3n2N=C(c2ccccc2)C(CC(=O)O)S3)cc1 (stereo not given)	-4.75% (inactive)
Cn1nc(C(=O)OCC(=O)N(Cc2ccccc2)C(C)(C)C)c2ccccc2c1=O	-5.43% (inactive)
CNc1cncc(-c2cccc(C(=O)N3CCOCC3)c2)n1	-3.27% (inactive)
CCOc1ccc(Nc2nc(Cc3nnc(SCC(=O)c4ccc(C)cc4)o3)cs2)cc1	0.605% (inactive)
CCN1CCN(C(=O)/C=C\C(=O)O)CC1	-0.987% (inactive)
N#CC1=C(N)N(c2ccc(F)cc2)C(=O)C1	-1.46% (inactive)
COc1ccc(N(CC(=O)NC2CCCC2)C(=O)CS(=O)CC(=O)Nc2ccc3c(c2)OCO3)cc1 (stereo not given)	-1.02% (inactive)
CC1CC(C)CN(C(=O)COC(=O)c2ccc3ncsc3c2)C1 (stereo not given)	0.233% (inactive)
COc1ccc(CCn2c(NCCCN3CCOCC3)nc3c2c(=O)[nH]c(=O)n3C)cc1	0.498% (inactive)
CCOC1=C2CN(S(=O)(=O)c3ccc(C)cc3)[C@H](c3cccs3)C[C@H]2[C@H]2C(=O)N(c3ccccc3)C(=O)[C@H]2C1	-3.55% (inactive)
O=C(c1ccco1)N1CCN(Cc2cccc(C(F)(F)F)c2)CC1	41.8% (active)
CCC(C)(C)n1nnnc1CN1CCN(c2nc3ccc(C)cc3cc2C#N)CC1	-5.17% (inactive)
CC(=O)N1C[C@@H](CO)[C@@H](N(C)C(=O)c2ccco2)C[C@H]1c1ccccc1	-6.66% (inactive)
N#CC1(Nc2ccc3c4c(cccc24)CC3)CCCCC1	-1.77% (inactive)
Cc1cc(C)n2nc(C(=O)N3CCN(Cc4ccc5c(c4)OCO5)CC3)nc2n1	10.2% (inactive)
CCOC(=O)C(NS(=O)(=O)c1ccc(C)cc1)(C(F)(F)F)P(=O)(OCC(C)C)OCC(C)C (stereo not given)	-3.61% (inactive)
C[C@H](OC(=O)n1ccnc1)[C@@H]1O[C@@]2(C)CCC[C@@H]1O2	-0.3% (inactive)
Cc1ccc2cccc(S(=O)(=O)N3CCN(c4ccccc4F)CC3)c2n1	1.48% (inactive)
O=C(NCCO)c1cccc(-c2cccc3nccn23)c1	-5% (inactive)
Oc1cc2c(cc1O)CN(C(=S)NCCc1ccc(Cl)cc1)CCC2	-1.87% (inactive)
O=C(Nc1ccc(Cl)c(Cl)c1)N1CC=C(c2ccccc2)CC1	-2.15% (inactive)

SMILES	activation
COc1ccc(C(=O)NCC2CCCO2)cc1S(=O)(=O)NCc1ccc(Cl)cc1 (stereo not given)	0.708% (inactive)
O=C(c1cccs1)N1CCN(Cc2ccc3c(c2)OCO3)CC1	46.9% (active)
C/C(=N/Nc1nc(-c2ccccc2)c(CC(=O)O)s1)c1ccccc1	-4.03% (inactive)
O=c1ccc2cc(S(=O)(=O)N3CCN(c4ccccc4)CC3)ccc2o1	-0.365% (inactive)
CN(CCc1ccccn1)C1CCCN(S(=O)(=O)c2ccccc2Cl)C1 (stereo not given)	4.32% (inactive)
O=C(CSc1nc2cccc(F)c2c(=O)n1-c1ccccc1)Nc1ccc2c(c1)CCC2	0.472% (inactive)
CN(C)c1ccc(CNC2C3CC4CC(C3)CC2C4)cc1 (stereo not given)	-0.168% (inactive)
Cc1ccc(Cl)cc1NC(=O)C1CCN(S(C)(=O)=O)CC1	-3.51% (inactive)
CC1(C(=O)Nc2ccccc2Br)CCN1C(=O)CC1CC1 (stereo not given)	-0.948% (inactive)
COc1ccc(N2C(=O)C3C(C2=O)C(C(=O)c2ccccc2)N2CCCC32)cc1 (stereo not given)	-3.43% (inactive)
CCCN(CCC)c1c([N+](=O)[O-])c(=O)oc2ccccc12	-4.9% (inactive)
CCOc1ccc(CN2CCC(n3nccc3NC(=O)C3CC3)CC2)cc1CO	4.34% (inactive)
CCC(=NC1CC(C)(C)NC(C)(C)C1)C1=C(O)CC(C)(C)CC1=O	0.839% (inactive)
CC(NC(=O)CNC(=O)Cc1cccc2ccccc12)c1ccc(S(N)(=O)=O)cc1 (stereo not given)	-2.38% (inactive)
CC(C)Oc1ccc(CN2CCC2(C)C(=O)NCc2ccc(C(F)(F)F)cc2)cc1 (stereo not given)	-5.75% (inactive)
COC(=O)c1cc(CNC(=O)CC(C)c2ccccc2)ccc1OC (stereo not given)	-6.11% (inactive)
O=C(CSc1ccccn1)Nc1nc2c(ccc3ccccc32)s1	-0.569% (inactive)
COc1ccccc1N1CCN(S(=O)(=O)CCNC(=O)c2ccc(OC(C)C)cc2)CC1	4.66% (inactive)
COc1cc(C(=S)N2CCOCC2)cc(OC)c1OC(=O)c1cc([N+](=O)[O-])c(C)c([N+](=O)[O-])c1	4.7% (inactive)
O=C(Nc1ccc(N2CCOCC2)nc1)c1c(F)cccc1F	-1.59% (inactive)
Brc1cnc2ccccc2c1N1CCCCC1	-0.246% (inactive)
CCOc1ccc(NC(=O)CN(C)CC(=O)NC(C)c2ccccc2)cc1OCC (stereo not given)	-5.49% (inactive)
CCC1C(C#N)=C(SC)NC2=C1C(=O)CC(C)(C)C2 (stereo not given)	-0.142% (inactive)

SMILES	activation
COC(=O)C1CC2=C(CC(C)(C)CC2=O)N(c2ccccc2)C1=O (stereo not given)	-1.92% (inactive)
CCN1C(=O)C(=O)N(CC(=O)Nc2cc(C)ccc2C)C1=O	-2.03% (inactive)
CCOC(=O)C(CCOc1cccc(CC)c1)C(=O)OCC	-1.01% (inactive)
CC(=O)c1nn(-c2ccccc2)c(=Nc2ccccc2)cc1C	-5.64% (inactive)
CC(=O)Nc1cccc(/C(C)=N/NC(=O)c2c(-c3ccccc3Cl)noc2C)c1	-0.376% (inactive)
COP1(=O)C[C@@H](O)[C@@H](O)[C@@H](COCc2ccccc2)O1 (stereo not given in full)	0.955% (inactive)
CC(=O)c1c(N2CCN(c3ccc(F)cc3)CC2)nc(=S)n(-c2ccccc2)c1C	-6.73% (inactive)
Cc1cc2c(cc1C)NC1(C[C@H]3CCC(=O)N4CC[C@@H](C1)[C@@H]34)C(=NC(C)(C)CC(C)(C)C)N2 (stereo not given in full)	1.8% (inactive)
COc1cccc(OCc2cc(C(=O)N3CCN(C(=O)c4ccco4)CC3)no2)c1	2.91% (inactive)
Cc1ccc(CN2CCN(/N=C/c3ccco3)CC2)c(C)c1	-3.14% (inactive)
COc1ccc(-c2ccc3[nH]c4c(c3c2)CCN2C[C@H]3[C@H](C)ON(C)[C@H]3C[C@@H]42)cc1	-8.14% (inactive)
CSCCC(NC(=O)COc1ccccc1)C(=O)N(C)CC(=O)Nc1ccc(C)cc1 (stereo not given)	-3.34% (inactive)
COc1ccc(C2=Nc3ccccc3NC(=O)C2N(C(=O)c2cc3ccccc3[nH]2)c2ccccc2)cc1 (stereo not given)	2.65% (inactive)
CCn1c(SCC(=O)Nc2cccc(F)c2)nnc1-c1cc2cc(Br)ccc2o1	0.906% (inactive)
c1cnc(N2CCN(c3ccc4ccccc4n3)CC2)nc1	-9.01% (inactive)
O=C(O)CCCC(=O)Nc1ccc(Oc2cccc(C(F)(F)F)c2)nc1	-2.77% (inactive)
CCC(=O)N1c2ccc(S(=O)(=O)NCc3ccco3)cc2CC1C (stereo not given)	4.56% (inactive)
CC(=O)NC1(c2ccc(F)cc2)CCN(C(=O)c2c(F)cccc2F)CC1	-4.03% (inactive)
O=C(CSc1ccsc1[N+](=O)[O-])N1CCCCC1	-4.54% (inactive)
COc1ccc(NC(=O)C2=NNC(=O)CC2)cc1S(=O)(=O)N1CCCCC1	3.11% (inactive)
O=C(NC1CC2CCCC(C1)N2C(=O)N1CCCCC1)C1CCCCC1 (stereo not given)	-2.68% (inactive)
